PubChem BioAssay (NCI)
Compounds without any hit were thinned out: in the full panel of roughly 83,000, 20% have a hit.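 Negative percent growth values reflect cell death: -40 means 40% of the cells present at the start died, and -100 means all died.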 Activity calls are given as the source filed them. The calls were made as follows: active = growth percent below 10; inactive = the rest.

tested on: SK-MEL-2 melanoma; assay: NCI-60 one-dose screen, 48 h (100 = growth as untreated, 0 = no growth, -100 = all killed); settings: 10 µM unless noted

| Structure (SMILES) | growth |
| --- | --- |
| O=C(CC1(O)C(=O)Nc2ccc(Cl)cc21)c1ccc(C(=O)NCC2CCC3(CC2)OOC2(CCCCC2)OO3)cc1 (stereo not given) | 12.7% (inactive) |
| CNC12C3C4C1C1C2C3C41C(=O)N[C@H](C(=O)N(C)[C@H](C[C@@H](OC(C)=O)c1nc(C(=O)N[C@@H](Cc2ccccc2)C[C@H](C)C(=O)OC)cs1)C(C)C)C1CC1 (stereo not given in full) | 25.4% (inactive) |
| c1cc2c(c3c1CCNC3)OCO2 | 101% (inactive) |

tested on: EKVX NSCLC; assay: as above; settings: 10 µM unless noted

| Structure (SMILES) | growth |
| --- | --- |
| NC(=O)CNc1ccc([As]=[As]c2ccc(NCC(N)=O)cc2)cc1 (stereo not given) | 23.1% (inactive) |
| C/C(=C\c1ccn(-c2ccc(N)cc2)n1)[C@@H]1C[C@@H]2O[C@]2(C)CCC[C@H](C)[C@H](O)[C@@H](C)C(=O)C(C)(C)[C@@H](O)CC(=O)O1 | 54.7% (inactive) |
| CC1(C)N=C(N)N=C(N)N1c1ccc(OCCCNC(=O)Nc2ccc(S(=O)(=O)F)cc2)c(Cl)c1 | 53% (inactive) |
| c1ccc(COc2ccc3[nH]cc(CCN(Cc4ccccc4)Cc4ccccc4)c3c2)cc1 | 82.8% (inactive) |
| O=[As](O)(O)c1ccccc1[As](=O)(O)O | 110% (inactive) |
| C1CCC([PH+](C2CCCCC2)C2CCCCC2[PH+](C2CCCCC2)C2CCCCC2)CC1.[Au].[CH-]1CCCCC1CC1CCCC[N-]1 (stereo not given) | -61.9% (active) |
| CCCC(=O)O[C@@H]1C[C@H]2C[C@@H](O[C@@H]3O[C@@H](C)[C@@H](O)[C@@H](O)[C@H]3OC)C[C@@H](C[C@@H](C)/C=C/C=C\C[C@@H]3O[C@@H](C[C@@H]3C)[C@@H](O)C[C@H]3C[C@@]1(O)C(=O)O3)O2 | 22.6% (inactive) |
| CC[S][Hg][Cl] | 106% (inactive) |
| COc1cccc2c1c(C(=O)c1ccco1)cn2Cc1ccc(F)cc1 | 172% (inactive) |
| CC(=O)c1ccc(C(=O)NCC2CCC3(CC2)OOC2(CCCCC2)OO3)cc1 | -1.77% (active) |
| O=C(N/N=C/c1ccc(N(CCCl)CCCl)cc1)c1cccc2ccccc12 | 85.2% (inactive) |
| O=C(CCCCCNC1=CC(=O)c2ccccc2C1=O)NCCC[Te]c1ccccc1 | -31.9% (active) |
| N#CC1(c2ccccc2)CCN(Cc2ccccc2)CC1 | 96.2% (inactive) |
| O=P1(NCCCl)OCCCN1CCCl (stereo not given) | 105% (inactive) |
| O=C(CC1(O)C(=O)Nc2ccc(Br)cc21)c1ccc(C(=O)NCC2CCC3(CC2)OOC2(CCCCC2)OO3)cc1 (stereo not given) | -36.4% (active) |
| Cc1ccc(Nc2nc3c(s2)C2=CC[C@@H]4[C@H](CC[C@]5(C)C(=O)CC[C@@H]45)[C@@]2(C)CC3)cc1 | 56.7% (inactive) |
| C=C1C[C@](OC)([C@H](O)C(=O)N[C@@H](OC)[C@@H]2C[C@@H](O)C(C)(C)[C@@H](C[C@@H](COC)OC)O2)O[C@H](C)[C@@H]1C | -33.9% (active) |
| O=C1C2C(C(=O)[N]1[Hg][c]1cccs1)C1(Cl)C(Cl)=C(Cl)C2(Cl)C1(Cl)Cl (stereo not given) | 34.5% (inactive) |
| COc1ccc(/C=C\c2cc(OC)c(OC)c(OC)c2)cc1NC(=O)/C=C/c1ccc(OC)c(OC)c1 | 55.1% (inactive) |

| Structure (SMILES) | growth |
| --- | --- |
| O=C(O)c1c(Cl)n(Cc2ccc(O)cc2)c2ccc(O)cc12 | 112% (inactive) |
| CC(=O)OCc1cc[c]([Hg][Cl])o1 | 78.8% (inactive) |
| COC(=O)[C@@H](C)C[C@H](Cc1ccccc1)NC(=O)c1csc([C@@H](C[C@H](C(C)C)N(C)C(=O)[C@@H](NC(=O)CN(C)C)C2CC2)OC(C)=O)n1 | 46.3% (inactive) |
| CC(=O)Nc1nc2c(s1)CC[C@@]1(C)C2=CC[C@H]2[C@@H]3CC[C@H](O)[C@@]3(C)CC[C@@H]21 | 92.5% (inactive) |
| COc1ccc(/C(C)=C(\c2ccc(OCCN3CCOCC3)cc2)c2ccc(OC(=O)Cc3ccccc3)cc2)cc1 | 97.7% (inactive) |
| O=C(O)C(O)C(O)C1[O][Sb]([c]2ccc([N+](=O)[O-])cc2)[O]C1CO (stereo not given) | 105% (inactive) |
| Fc1c[c-]c(-c2ccccn2)c(F)c1.[CH3-].[Pt+2].c1ccc([PH+](c2ccccc2)c2ccccn2)cc1 | 4.9% (active) |
| CCCCCCCCOC(=O)CCN1CC1 | 99% (inactive) |
| O=C1N[C@@H]2[C@@H](O)[C@@H](O)[C@H](O)C[C@H]2c2cc3c(c(O)c21)OCO3 | -26.3% (active) |
| O=P(Oc1ccc(Cl)cc1)(N1CC1)N1CC1 | 101% (inactive) |
| O=C1CC2(CC3(Cl)C(Cl)=C(Cl)C2(Cl)C3(Cl)Cl)C(=O)O1 (stereo not given) | 95.7% (inactive) |
| COc1ccc(/C=C/c2cc(OC)c(OC)c(OC)c2)cc1NC(=O)/C=C/c1ccc(F)cc1 | 47.3% (inactive) |
| Nc1cc2nc3ccccc3nc2cc1N | 84.8% (inactive) |
| CN[C@@]1(c2ccccc2Cl)CCCC[C@@H]1NCC1CCCO1 (stereo not given in full) | 99.2% (inactive) |
| COc1cc2c(cc1OCCCn1c(-c3ccccn3)nc3ccccc31)N=C[C@@H]1CCCN1C2=O | 43.3% (inactive) |
| O=C(CC1(O)C(=O)Nc2ccc(Cl)cc21)c1ccc(C(=O)NCC2CCC3(CC2)OOC2(CCCCC2)OO3)cc1 (stereo not given) | -64.2% (active) |
| CNC12C3C4C1C1C2C3C41C(=O)N[C@H](C(=O)N(C)[C@H](C[C@@H](OC(C)=O)c1nc(C(=O)N[C@@H](Cc2ccccc2)C[C@H](C)C(=O)OC)cs1)C(C)C)C1CC1 (stereo not given in full) | 30.9% (inactive) |
| c1cc2c(c3c1CCNC3)OCO2 | 95.6% (inactive) |
